These results are taken from PubChem BioAssay (Tox21).

Assay [1] concerns the target Progesterone receptor (Homo sapiens) (UniProt P06401). As to the kind of experiment: qHTS assay to identify small molecule antagonists of the progesterone receptor (PR) signaling pathway (AID 1346795; active = well fitted inhibition curve with a large enough effect in the signal ratio in the repeat runs, not every such curve was filed as active; the % refers to the signal ratio; also: potency is read from the fitted curve at half-maximal effect). In short, it runs like this:
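Antagonist mode with agonist R5020 at 1 nM final and 16 hr incubation at 37C. Reporter was beta-lactamase driven by UAS in HEK293T (PR-UAS-bla), 2% charcoal-stripped serum; signal from LiveBLAzer FRET substrate, 2 hr at room temperature.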
(Quantitative high-throughput screening tests each substance at several concentrations.)

A short description of assay [2]: qHTS assay to identify small molecule antagonists of the progesterone receptor (PR) signaling pathway - cell viability counter screen (AID 1346798). Also: nearly all actives have a fitted effect of over 50% in size. Also: potency is read from the fitted curve at half-maximal effect. As to activity change, negative = cytotoxicity: series mostly up to about 92 µM. In short, it runs like this:
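Cytotoxicity read as CellTiter-Glo luminescence (30 min, room temperature) in the same wells as the beta-lactamase readout. HEK293T PR-UAS-bla cells in charcoal-stripped 2% FBS received compound and R5020, then 16 h at 37C, 5% CO2.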

Assay [3] can be described thus: qHTS assay to identify small molecule antagonists of the TGF-beta/Smad signaling pathway - cell viability counter screen (AID 1346824). Also: nearly all actives have a fitted effect of over 50% in size. In short, it runs like this:
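SBE-bla HEK 293T cells were plated overnight at 37 C, then given compounds in DMSO plus TGF-beta1 (added as 0.25 ng/mL solution) for 5 hr. After the bla read, CellTiter-Glo was added to the same wells and luminescence read after 30 min at room temperature.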

In assay [4] the target is Thyrotropin-releasing hormone receptor (Homo sapiens) (UniProt P34981). Nature of the assay: qHTS assay to identify small molecule antagonists of the thyrotropin-releasing hormone receptor (TRHR) signaling pathway (AID 1346877; active = well fitted inhibition curve with a large enough effect in the repeat runs, not every such curve was filed as active; also: series mostly up to about 51 µM). Summed up: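 Calcium signal in dye-loaded TRHR/HEK293 cells; compounds added 5 min before TRH (1 nM final); fluorescence monitored 3 min at 1 s steps.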

Assay [5] has the same target. Nature of the assay: qHTS assay to identify small molecule agonists of the thyrotropin-releasing hormone receptor (TRHR) signaling pathway (AID 1346891; calls by dose curve; also: series mostly up to about 58 µM). Summed up:
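Agonist-mode intracellular calcium readout: kinetic fluorescence over 3 min at 1 s intervals after compound addition to TRHR-HEK293 cells (18 h seeded, 2 h dye-loaded at 37 C). Fifteen concentrations, triplicates.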

Assay [6] in a line: Caspase-3/7 induction in HepG2 cells by small molecules, qHTS assay (AID 1346978). Also: nearly all actives have a fitted effect of over 15% in size. In short, it runs like this: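 Wild-type HepG2 cells (2,000/well) were settled 5 h at 37 C, 5% CO2, then exposed to compounds in DMSO for 17 h. Caspase-3/7 activity was read by luminescence 30 min after adding Caspase-Glo 3/7 reagent at room temperature.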
The nature of assay [7]: Caspase-3/7 induction in CHO-K1 cells by small molecules, qHTS cell viability counter screen (AID 1346979). Also: nearly all actives have a fitted effect of over 35% in size. Also: potency is read from the fitted curve at half-maximal effect. Summed up: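 Cytotoxicity counter screen: CellTiter-Fluor added to compound-treated wild-type CHO-K1 cells at 16 h (37C, 5% CO2), fluorescence measured 1 h later; same wells as caspase-3/7 measurement.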
The nature of assay [8]: Caspase-3/7 induction in CHO-K1 cells by small molecules, qHTS assay (AID 1346980). Also: nearly all actives have a fitted effect of over 15% in size. In short, it runs like this: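 Wild-type cells were seeded at 1,500 per well and settled 5 hr at 37 C, 5% CO2, then exposed to DMSO-dissolved compounds for 17 hr. Caspase-Glo 3/7 reagent was added, and luminescence was read after 30min at room temperature.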
The nature of assay [9]: Caspase-3/7 induction in HepG2 cells by small molecules, qHTS cell viability counter screen (AID 1346981). Also: nearly all actives have a fitted effect of over 30% in size. Also: potency is read from the fitted curve at half-maximal effect. As to activity change, negative = cytotoxicity: series mostly up to about 92 µM. In short, it runs like this: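 After a 5-hr attachment period at 37 C and 5% CO2, wild-type HepG2 cells received compounds in DMSO. Sixteen hours later CellTiter-Fluor was dispensed and the fluorescent signal quantified after a further hour.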
The target in assay [10] is Cytochrome P450 2D6 (Homo sapiens) (UniProt P10635). Nature of the assay: Cytochrome P450 Family 2 Subfamily D Member 6 (CYP2D6) small molecule antagonists: luciferase reporter qHTS assay (AID 1671196). Also: nearly all actives have a fitted effect of over 50% in size. Also: potency is read from the fitted curve at half-maximal effect. As to activity change, negative = inhibition: series mostly up to about 120 µM. In short, it runs like this:
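Room-temperature luminescent CYP2D6 activity assay: compound preincubated 10 min with enzyme–substrate mix, NADPH-initiated reaction 1 h, detection reagent 20 min before reading.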
(In a reporter assay the amount or activity of a reporter protein is the signal.)

Assay [11] concerns the target Cytochrome P450 2C19 (Homo sapiens) (UniProt P33261). As to the kind of experiment: Cytochrome P450 Family 2 Subfamily C Member 19 (CYP2C19) small molecule antagonists: luciferase reporter qHTS assay (AID 1671197). Also: nearly all actives have a fitted effect of over 65% in size. Also: potency is read from the fitted curve at half-maximal effect. As to activity change, negative = inhibition: series mostly up to about 120 µM. Summed up: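 Inhibition of CYP2C19 was scored from loss of luminescence in a P450-Glo proluciferin substrate assay, NADPH-started and run 1 h at 37C, with ketoconazole as positive control.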

Assay [12] has as its target Cytochrome P450 2C9 (Homo sapiens) (UniProt P11712). As to the kind of experiment: Cytochrome P450 Family 2 Subfamily C Member 9 (CYP2C9) small molecule antagonists: luciferase reporter qHTS assay (AID 1671198). Also: nearly all actives have a fitted effect of over 50% in size. Also: potency is read from the fitted curve at half-maximal effect. As to activity change, negative = inhibition: series mostly up to about 120 µM. Summed up: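 CYP2C9 activity was measured with a P450-Glo proluciferin substrate. Enzyme–substrate mix was held with compound for 10 min at room temperature, then NADPH regeneration solution was added for 1 h at 37C. Luciferin product was read as luminescence.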

Assay [13] in a line: qHTS assay to identify small molecule agonists of the progesterone receptor (PR) signaling pathway - cell viability counter screen (AID 1346799; calls by dose curve; also: nearly all actives have a fitted effect of over 45% in size). In short, it runs like this: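 Cytotoxicity measured by CellTiter-Glo luminescence (30 min, RT) in the same wells as the PR beta-lactamase agonist read. Those HEK293T cells had 16 h compound treatment at 37 C in 2% charcoal-stripped FBS medium.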

Assay [14] can be described thus: qHTS assay to identify small molecule agonists of the TGF-beta/Smad signaling pathway - cell viability counter screen (AID 1346829). Also: top concentration of the series differs between compounds; nearly all actives have a fitted effect of over 45% in size. In short, it runs like this:
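After overnight seating at 37 C and 5% CO2, reporter cells got compounds for 5 hr and FRET substrate for 2 hr; cell viability then came from CellTiter-Glo luminescence.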

Assay [15] is described as follows: qHTS assay to identify small molecule agonists of the TGF-beta/Smad signaling pathway (AID 1346859; active = well fitted activation curve with a large enough effect in the signal ratio in the repeat runs, not every such curve was filed as active; the % refers to the signal ratio; also: series mostly up to about 77 µM). In short, it runs like this:
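Fluorescence (ex 405 nm; em 460 and 530 nm) was read 2 h after LiveBLAzer FRET substrate at RT. The preceding compound treatment of overnight-plated SBE-bla HEK293T cells lasted 5 h at 37 C.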

The target of assay [16] is Nuclear receptor subfamily 1 group I member 2 (Homo sapiens) (UniProt O75469). Nature of the assay: Human pregnane X receptor (PXR) small molecule agonists, qHTS assay (AID 1346982). Also: nearly all actives have a fitted effect of over 35% in size. In short, it runs like this: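 Tox21 qHTS; PXR-Luc HepG2; compounds pinned from DMSO; 24 hr, 37 C; ONE-Glo luciferase detection, 30 min room temperature.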
The target of assay [17] is Nuclear receptor subfamily 1 group I member 2 (Rattus norvegicus) (UniProt Q9R1A7). As to the kind of experiment: Rat pregnane X receptor (rPXR) activation by small molecules, qHTS assay (AID 1346983). Also: nearly all actives have a fitted effect of over 20% in size. Particulars: rPXR luciferase reporter cells, One-Glo luminescence, 24 h; stronger effect = higher value. In short, it runs like this: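 Cell-based rPXR luciferase reporter assay, 2,000 cells per well, rested 5hr at 37 C before compound addition in DMSO, then 24 hr at 37 C. One-Glo reagent was added and luminescence read after 30 min at room temperature.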

For assay [18], the target named is Nuclear receptor subfamily 1 group I member 2 (Homo sapiens) (UniProt O75469). As to the kind of experiment: CYP3A4 induction through human pregnane X receptor (PXR) by small molecules, qHTS assay (AID 1346984). Also: nearly all actives have a fitted effect of over 40% in size. Summed up:
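Cells (DPX-2; HepG2 with PXR element plus CYP3A4-promoter luciferase) settled 5hr, then were treated 24hr at 37C. A 3hr, 3uM-final Luciferin-IPA step preceded luminescence measurement with One-Glo.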

Assay [19] has the same target. Nature of the assay: Human pregnane X receptor (PXR) activation by small molecules, qHTS assay (AID 1346985). Also: nearly all actives have a fitted effect of over 40% in size. In short, it runs like this:
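DPX-2 cells (HepG2 co-transfected with a PXR response element and a CYP3A4-promoter luciferase construct) were seeded at 2,000 per well, rested 5 hr at 37C, then exposed to DMSO-dissolved compounds for 24 hr. Activation was read as luciferase luminescence.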

Assay [20] in a line: Human pregnane X receptor (PXR) small molecule agonists, qHTS cell viability counter screen (AID 1346977). Also: nearly all actives have a fitted effect of over 50% in size. In short, it runs like this:
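Same-well viability read: CellTiter-Fluor added after 23 hr compound exposure, fluorescence measured 1 hr later. Cells were PXR-Luc HepG2 seeded at 2,000/well in 5% charcoal-stripped FBS medium, rested 5 hr before dosing at 37 C.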

Several values for one entry are separate records, joined by “and”; a condition that tells them apart may be missing. Equal entries are not always repeated. Results filed as inconclusive are left out. The source holds several records for some structures; these can differ, active in one and inactive in another. Activity calls are given as the source filed them. Unless noted, calls follow the shape of the dose curve; as a rule, active = well fitted curve in the direction sought with a large enough effect in the repeat runs; inconclusive = weak or mixed curves; inactive = no such curve, though single readings can be large; an effect the other way counts as inactive or inconclusive.
% is scaled to controls: 0 for no effect and ±100 for the full control effect.

Chain of Cytochrome P450 2D6 (Homo sapiens) (P10635 whole entry, looked up): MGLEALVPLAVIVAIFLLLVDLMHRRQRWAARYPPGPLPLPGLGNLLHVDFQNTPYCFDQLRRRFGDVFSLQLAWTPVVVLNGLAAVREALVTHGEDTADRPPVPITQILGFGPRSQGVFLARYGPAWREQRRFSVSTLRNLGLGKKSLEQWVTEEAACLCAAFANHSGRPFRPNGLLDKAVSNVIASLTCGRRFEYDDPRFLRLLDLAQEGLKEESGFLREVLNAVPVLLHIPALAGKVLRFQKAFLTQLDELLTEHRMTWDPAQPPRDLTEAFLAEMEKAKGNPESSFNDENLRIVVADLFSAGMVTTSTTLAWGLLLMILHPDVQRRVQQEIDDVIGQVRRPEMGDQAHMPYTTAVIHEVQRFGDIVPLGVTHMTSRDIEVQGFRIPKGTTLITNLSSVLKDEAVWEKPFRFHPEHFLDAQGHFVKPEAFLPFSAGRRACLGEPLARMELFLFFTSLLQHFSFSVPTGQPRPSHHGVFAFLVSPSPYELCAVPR
Chain of Thyrotropin-releasing hormone receptor (Homo sapiens) (P34981 whole entry, looked up): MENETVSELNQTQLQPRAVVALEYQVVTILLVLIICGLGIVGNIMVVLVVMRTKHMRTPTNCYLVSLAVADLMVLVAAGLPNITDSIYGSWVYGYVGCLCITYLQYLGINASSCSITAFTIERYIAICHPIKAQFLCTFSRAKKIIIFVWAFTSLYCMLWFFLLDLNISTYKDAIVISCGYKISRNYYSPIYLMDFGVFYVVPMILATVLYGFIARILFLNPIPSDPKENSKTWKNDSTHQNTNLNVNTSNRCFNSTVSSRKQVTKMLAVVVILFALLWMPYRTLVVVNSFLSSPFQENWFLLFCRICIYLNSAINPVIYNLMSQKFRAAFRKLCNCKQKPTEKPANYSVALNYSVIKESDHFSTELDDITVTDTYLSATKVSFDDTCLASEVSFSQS
Chain of Nuclear receptor subfamily 1 group I member 2 (Rattus norvegicus) (Q9R1A7 whole entry, looked up): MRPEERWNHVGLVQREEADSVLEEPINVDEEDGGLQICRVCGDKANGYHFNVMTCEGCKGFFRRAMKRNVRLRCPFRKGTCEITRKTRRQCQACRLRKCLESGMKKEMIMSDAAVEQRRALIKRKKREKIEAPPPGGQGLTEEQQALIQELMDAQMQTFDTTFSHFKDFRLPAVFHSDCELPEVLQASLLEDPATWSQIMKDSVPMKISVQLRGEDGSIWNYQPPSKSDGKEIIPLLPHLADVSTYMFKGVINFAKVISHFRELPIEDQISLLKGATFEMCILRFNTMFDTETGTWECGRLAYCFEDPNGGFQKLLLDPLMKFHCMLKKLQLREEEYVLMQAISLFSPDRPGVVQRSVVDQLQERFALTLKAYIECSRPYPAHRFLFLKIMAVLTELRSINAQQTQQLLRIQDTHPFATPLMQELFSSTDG
Chain of Nuclear receptor subfamily 1 group I member 2 (Homo sapiens) (O75469 whole entry, looked up): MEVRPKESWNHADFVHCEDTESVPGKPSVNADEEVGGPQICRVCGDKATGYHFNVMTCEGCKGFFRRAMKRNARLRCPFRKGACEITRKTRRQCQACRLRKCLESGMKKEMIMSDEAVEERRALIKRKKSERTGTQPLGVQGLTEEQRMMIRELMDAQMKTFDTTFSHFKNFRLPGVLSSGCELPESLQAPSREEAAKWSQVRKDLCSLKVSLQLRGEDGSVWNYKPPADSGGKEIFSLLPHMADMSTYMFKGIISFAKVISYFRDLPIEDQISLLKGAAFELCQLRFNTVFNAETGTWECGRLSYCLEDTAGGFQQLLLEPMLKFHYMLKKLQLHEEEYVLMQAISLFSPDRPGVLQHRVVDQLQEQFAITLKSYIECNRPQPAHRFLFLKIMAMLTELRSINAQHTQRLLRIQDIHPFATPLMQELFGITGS
Chain of Cytochrome P450 2C19 (Homo sapiens) (P33261 whole entry, looked up): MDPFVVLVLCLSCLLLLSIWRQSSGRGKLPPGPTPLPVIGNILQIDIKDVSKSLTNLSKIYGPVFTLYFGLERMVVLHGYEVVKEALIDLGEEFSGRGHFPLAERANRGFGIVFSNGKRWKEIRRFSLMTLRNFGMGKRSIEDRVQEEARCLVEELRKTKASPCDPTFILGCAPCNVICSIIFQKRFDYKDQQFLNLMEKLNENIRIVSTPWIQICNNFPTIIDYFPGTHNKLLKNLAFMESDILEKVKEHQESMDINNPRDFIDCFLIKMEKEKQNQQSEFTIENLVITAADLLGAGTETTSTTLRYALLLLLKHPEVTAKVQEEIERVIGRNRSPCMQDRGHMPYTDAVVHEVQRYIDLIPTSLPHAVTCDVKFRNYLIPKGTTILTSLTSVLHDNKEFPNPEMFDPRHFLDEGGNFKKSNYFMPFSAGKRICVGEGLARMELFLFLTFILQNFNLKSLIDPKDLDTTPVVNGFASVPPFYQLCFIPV
Chain of Progesterone receptor (Homo sapiens) (P06401 whole entry, looked up): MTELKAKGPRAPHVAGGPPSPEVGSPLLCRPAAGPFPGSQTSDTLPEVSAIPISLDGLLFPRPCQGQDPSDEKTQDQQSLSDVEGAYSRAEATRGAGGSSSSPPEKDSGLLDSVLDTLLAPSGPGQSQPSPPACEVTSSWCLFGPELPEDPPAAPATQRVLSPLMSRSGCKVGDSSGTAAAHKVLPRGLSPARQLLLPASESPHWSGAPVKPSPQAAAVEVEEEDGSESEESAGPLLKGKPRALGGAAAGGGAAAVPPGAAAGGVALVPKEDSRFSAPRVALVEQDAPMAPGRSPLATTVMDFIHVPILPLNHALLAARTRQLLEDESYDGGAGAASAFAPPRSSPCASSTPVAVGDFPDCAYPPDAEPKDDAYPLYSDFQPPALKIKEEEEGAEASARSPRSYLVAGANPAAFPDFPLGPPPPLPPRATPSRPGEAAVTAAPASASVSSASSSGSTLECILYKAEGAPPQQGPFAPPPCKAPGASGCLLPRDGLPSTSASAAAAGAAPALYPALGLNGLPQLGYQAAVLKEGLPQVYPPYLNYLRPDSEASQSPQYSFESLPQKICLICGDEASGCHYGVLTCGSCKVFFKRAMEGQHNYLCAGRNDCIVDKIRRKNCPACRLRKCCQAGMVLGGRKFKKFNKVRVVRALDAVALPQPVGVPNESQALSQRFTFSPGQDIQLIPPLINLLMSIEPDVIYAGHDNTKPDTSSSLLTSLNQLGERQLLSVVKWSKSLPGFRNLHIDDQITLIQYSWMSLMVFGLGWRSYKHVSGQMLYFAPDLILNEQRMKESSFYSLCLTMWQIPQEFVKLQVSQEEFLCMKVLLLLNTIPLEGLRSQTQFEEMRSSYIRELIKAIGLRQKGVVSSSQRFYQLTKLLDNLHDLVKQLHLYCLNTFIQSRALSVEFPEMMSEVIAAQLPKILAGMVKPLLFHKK
Chain of Cytochrome P450 2C9 (Homo sapiens) (P11712 whole entry, looked up): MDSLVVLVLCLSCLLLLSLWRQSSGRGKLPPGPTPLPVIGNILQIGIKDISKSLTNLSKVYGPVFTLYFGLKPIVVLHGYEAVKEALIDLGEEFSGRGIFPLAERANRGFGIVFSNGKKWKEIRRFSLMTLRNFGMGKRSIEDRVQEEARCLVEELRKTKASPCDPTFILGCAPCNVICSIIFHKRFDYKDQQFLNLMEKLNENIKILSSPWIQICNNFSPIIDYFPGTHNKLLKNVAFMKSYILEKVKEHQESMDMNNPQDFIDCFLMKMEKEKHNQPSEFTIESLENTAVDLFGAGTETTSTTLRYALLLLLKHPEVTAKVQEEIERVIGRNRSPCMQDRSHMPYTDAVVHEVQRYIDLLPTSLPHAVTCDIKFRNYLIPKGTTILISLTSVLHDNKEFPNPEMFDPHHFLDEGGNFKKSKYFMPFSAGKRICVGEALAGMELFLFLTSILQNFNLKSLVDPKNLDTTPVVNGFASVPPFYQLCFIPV

With `CCCCCC(=O)O[C@]1(C(C)=O)CC[C@H]2[C@@H]3CCC4=CC(=O)CC[C@]4(C)[C@H]3CC[C@@]21C`, the Potency was 21.1 µM (active) in assay [1]; 43 µM (active) and 33.5 µM (active) in assay [2]; 60.7 µM (active) and 33.5 µM (active) in assay [7]; 60.7 µM (active) in assay [9]; 6.28 µM (active) and inactive in assay [10]; 17.7 µM (active) and 17.4 µM (active) in assay [11]. Moreover, the Potency in assay [12] is 7.91 µM (active) and 11 µM (active). The Potency entry in assay [3], in [4], in assay [5], in [6] and in [8] was “inactive” in each case.

For `COc1cc(C(=S)N2CCOCC2)ccc1O`, the Potency result in assay [1], in [2], in [13], in [14], in [6] and in assay [7] was “inactive” in each case. The Potency result in [8], in [9], in assay [16], in [18], in assay [19] and in [10] was “inactive” in each case. For the same compound, the Potency result in assay [12] was “inactive”. Further, in assay [15], the result was inactive. Also, in assay [17], the max activation was -1.33% (inactive).

For the compound `O=C(OCc1ccccc1)c1ccc(O)cc1`, the Potency in assay [1] was 34.4 µM (active) and 26.6 µM (active). The Potency result in assay [13], in assay [3], in assay [14], in assay [4], in assay [5] and in assay [20] was “inactive” in each case. The Potency entry in [6], in assay [7], in assay [8], in [9] and in assay [19] was “inactive” throughout. Further, in [15], the call was inactive. Moreover, the max activation in [17] was 0.826% (inactive).

Regarding `O=C(O)c1cn(-c2ccc(F)cc2)c2cc(N3CCNCC3)c(F)cc2c1=O`, the activity change, negative = inhibition in [1] is 13.8% [at 18.9 µM] (inactive). Moreover, the Potency result in assay [2], in assay [14], in assay [20], in assay [6], in assay [8] and in assay [9] was “inactive” each time. Further, the Potency result in assay [10], in assay [11] and in assay [12] was “inactive” throughout. Also, the activity change, negative = cytotoxicity in assay [13] is 10.6% [at 19 µM] (inactive). For the same compound, in assay [15], the outcome was inactive. Further, the max activation in assay [17] was -0.0913% (inactive).

In the case of `CC[C@@H](N)CO`, the Potency result in assay [1], in [2], in assay [13], in assay [14], in [4] and in assay [5] was “inactive” in each case. For the same compound, the Potency result in assay [20], in assay [6], in assay [7], in assay [8], in assay [9] and in assay [16] was “inactive” in each case. Moreover, the Potency entry in assay [10], in assay [11] and in [12] was “inactive” each time. For the same compound, in assay [15], the compound was classed as inactive.

Regarding `Cc1ccnc2c1NC(=O)c1cccnc1N2C1CC1`, the Potency entry in assay [1], in [2], in [13], in assay [14], in [4] and in assay [5] was “inactive” in each case. Also, the Potency result in [20], in [6], in assay [7], in [8], in assay [9] and in [16] was “inactive” each time. Besides, the Potency result in [18], in [19], in assay [11] and in [12] was “inactive” throughout. Moreover, the outcome in assay [15] was inactive. Also, the max activation in assay [17] is -1.62% (inactive). In addition, the Potency in assay [10] is 7.4 µM (active) and inactive.

With `O=C1NCC2(CCN(CCc3ccccc3)CC2)O1`, the Potency result in assay [1], in assay [13], in assay [3], in assay [14], in assay [4] and in assay [5] was “inactive” in each case. For the same compound, the Potency entry in assay [20], in assay [6], in assay [7], in assay [8], in [9] and in assay [16] was “inactive” throughout. Besides, the Potency result in assay [18], in assay [19], in assay [11] and in [12] was “inactive” each time. In addition, the result in assay [15] was inactive. For the same compound, in assay [17], the max activation was -2.2% (inactive). The Potency in assay [10] is 13.8 µM (active).
